# Screens from PubChem.
# TRAIL sens C8 – viability loss with TRAIL in NB7+C8 cells, primary screen, TRAIL sensitizer project, cell-based, ATPlite luminescence; inhibition (viability loss, TRAIL sensitization), % at 10 µM; 1% of 360,000 active;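 active = compounds causing at least 50% loss of cell viability in the single-dose screen, relative to plate controls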
# TROY signal inh – inhibitors of TROY-driven NF-kB signaling, primary screen, Q293 LMP1-TROYcd cells, NF-kB luciferase, uHTS | inhibition, % at 10 µM | AID 1347056, 2019 | 0.98% of 360,000 active | Q293 LMP1-TROYcd NF-kB luciferase reporter, 4 h;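 active = compounds whose plate-normalised and pattern-corrected inhibition of the luciferase reporter signal at the single screening dose is 50% or more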
# HSP90 refold inh – HSP90 inhibitors, primary screen, cell lysate, luminescence; inhibition, % at 5.6 µM; 0.91% of 290,000 active; Rabbit reticulocyte lysate, luciferase refolding luminescence, 3 h; AID 1789, 2009; Heat shock protein HSP 90 (rabbit reticulocyte lysate; luciferase refolding);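 active = inhibition above the screen-wide mean plus 3 SD, computed separately per campaign, cut at about 16% in these data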;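 also: 0% = DMSO wells and 100% = 60 µM geldanamycin wells; inhibitors lower the luminescence because luciferase stays unfolded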
# TWEAK-Fn14 inh – inhibitors of TWEAK-Fn14 signaling, primary screen, luciferase reporter cells, uHTS; TWEAK-stimulated Fn14 reporter cells, luciferase luminescence, 8 h; inhibition, % at 10 µM; 2% of 360,000 active; in the data active = inhibition above about 50%
# Platelet DG rel – inhibitors of platelet dense granule secretion, primary screen, cell-based, MLPCN, human platelets. AID 1663, 2009. inhibition, %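 (compounds screened at 7.5 µM in platelet-rich plasma)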. human platelet-rich plasma, SFLLRN dense granule ATP release, luminescence. 0.22% of 300,000 active;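 active = mean replicate score, as percent of positive control, at or above 50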
# PPC-1+TRAIL kill – compounds killing PPC-1 cancer cells with TRAIL present, primary screen, TRAIL potentiator project, ATPLite luminescence, uHTS; 0.41% of 220,000 active; cell killing (% activity), % at 4 µM or 5 µM; PPC-1 cells + TRAIL, ATPLite viability luminescence; AID 1443, 2008;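 active = cell killing above 50% in the first pass at 4 µM, then a duplicate retest at 5 µM averaging 50% or more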;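 also: plate controls were cells with TRAIL plus DMSO for no effect and medium-only wells lacking cells for full effect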
# Numbers without * were called inactive; . = not tested or not shown. The list is not random: actives were taken first. Their share in the collection is about 3.5%.
SMILES,TRAIL sens C8,TROY signal inh,HSP90 refold inh,TWEAK-Fn14 inh,Platelet DG rel,PPC-1+TRAIL kill
CCN(CC)CCCNc1nc2ccccc2c2[nH]c3ccc(OC)cc3c12,41,69*,.,5,.,.
CNC(=O)CC1C(=O)N(c2ccc(OC)cc2)C(=S)N1NC(=O)c1cccc(F)c1 (centres undefined),-13,84*,2,-7,2,12
O=C(O)CCCNS(=O)(=O)c1ccc(F)cc1,-19,8,6,-8,-4,12
CCN(CC)C(=O)CSc1nc(-c2ccc(C)cc2)nc2c1COC(C)(C)C2,2,58*,3,58*,-3,-3
O=C(Nc1ccc(Cl)c(Cl)c1)c1ccc2c(c1)OCO2,16,-13,4,23,3,.
O=C(CCNS(=O)(=O)c1ccc2c(c1)CCC(=O)N2)Nc1ccc2c(c1)OCCO2,-5,56*,2,68*,6,-3
COc1ccc(NC(=O)N2CCCC2C(=O)NCCc2ccccc2)cc1 (centres undefined),0,-32,-4,-1,2,.
COc1ccc(C(C(=O)NC2CCCC2)N(C(=O)c2snc(-c3ccc(F)cc3)c2N)c2ccc(F)cc2)cc1 (centres undefined),51*,-7,0,-5,-10,7
CCCCCOC(=O)Nc1nnc(CCCCC)s1,9,-10,-3,-18,-5,-1
CN(C)CCNc1ncnc2c1cnn2-c1ccc(Cl)cc1,40,18,5,9,-4,1
Cc1cc(C)c(C(=O)/C=C/c2ccc(C(C)C)cc2)c(=O)[nH]1,13,55*,2,93*,-4,-3
CC(Sc1nnc(CN2CCCC2)n1Cc1ccccc1)C(=O)Nc1ccccc1 (centres undefined),6,66*,.,4,.,.
CC(=O)c1sc(Nc2ccccc2)nc1C,-9,-24,.,-22,.,.
COc1cc(OC)cc(-n2nnnc2SCC(=O)NCc2ccc3c(c2)OCO3)c1,-9,-1,4,-1,-5,-3
Cc1nc2nc[nH]c2cc1Br,2,.,2,67*,-2,-1
CCOc1cc(C=C(C(=O)OC)C(=O)OC)ccc1OCc1ccc([N+](=O)[O-])cc1,29,52*,3,83*,.,15
COc1cccc(COC(=O)c2cc(S(=O)(=O)N3CCOCC3)ccc2Cl)c1OC,16,9,.,85*,.,.
Cc1c(C(=O)O)sc(S(=O)(=O)N2CCN(C(=O)CC(C)c3ccccc3)CC2)c1C(=O)O (centres undefined),14,5,.,-4,.,.
CN(CCO)c1cc(Sc2nc3ccccc3s2)c2nonc2c1[N+](=O)[O-],60*,0,3,-12,-4,9
[O-]/C(=C(\C(=S)Nc1cccc2ccccc12)[n+]1ccccc1)c1ccc2c(c1)OCCO2,7,84*,9,104*,9,27
O=C(O)c1ccc(S(=O)(=O)N2CCc3ccccc3C2)cc1,5,-10,-2,19,8,.
Cc1ccc(C2(C)NC(=O)N(CC(=O)Nc3ccccc3N3CCCC3)C2=O)cc1 (centres undefined),-8,-11,.,-5,2,.
COC1=CC(=O)c2nc(Cl)ccc2C1=O,95*,3,.,94*,.,.
O=c1cc(-c2ccccc2)oc2ccc(O)cc12,16,-6,-5,-14,5,20
Cc1sc(N)nc1-c1ccc2c(c1)OCCO2,-1,12,1,-6,5,.
COC(=O)[C@@]12CCCCN1[C@H](c1ccc(SC3CCCCC3)cc1)[C@@H]1C(=O)N(C)C(=O)[C@@H]12,7,12,.,7,0,.
COc1ccc(CCC(=O)Nc2cccc(Cl)c2)cc1,-5,-31,0,2,0,0
COCCn1c(SCC(=O)Nc2ccc(OC)c(S(N)(=O)=O)c2)nc2ccccc2c1=O,18,-7,.,-7,-5,.
COc1ccc(C2(C(=O)Nc3ccccc3)CCOCC2)cc1,5,2,0,67*,26,-3
